Measured values taken from PubChem BioAssay AID1159580 (chemical genetic matrix, 2015).
“And” between values parts separate entries of the source, which are not always exact repeats. Equal entries are not always repeated. Among all 5,500 compounds or so, about 2,000 (36%) were called active. Inconclusive results (about 18%) are left out. Cut-off read from the data, not from the text of the source: active = normalized growth mostly below about 0.91 (no sharp cut-off); inconclusive = no clear call, values can overlap the other calls; inactive = mostly above about 0.92. Some of the results follow.

Experiment: chemical genetic growth profiling, strain panel (AID 1159580);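 note: tested at 20 µM; growth read once vehicle control cultures reached saturation at 30 °C; 1 = growth at the plate median or of vehicle wells; lower values mean less growth of the strain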
Conditions: growth OD

Measured: normalized growth

CC(C)(C)NCC(O)c1ccccc1Cl (stereo unspecified)
inactive: S. cerevisiae deletion strains, locus YJR075W, strain HOC1, active compounds read low 1.01 and 1.04 | S. cerevisiae deletion strains, locus YKL009W, strain mrt4, active compounds read low 0.96 | S. cerevisiae deletion strains, locus YKL068W, active compounds read low 0.991 | S. cerevisiae deletion strains, locus YKL085W, strain MDH1 (second series), active compounds read low 0.983 | S. cerevisiae deletion strains, locus YKL085W, strain MDH1, active compounds read low 0.983 | S. cerevisiae deletion strains, locus YKL160W, strain elf1, active compounds read low 1.02 | S. cerevisiae deletion strains, locus YKL190W, strain CNB1, active compounds read low 0.995 | S. cerevisiae deletion strains, locus YKR001C, strain vps1, active compounds read low 0.976 | S. cerevisiae deletion strains, locus YKR026C, strain gcn3, active compounds read low 0.994 | S. cerevisiae deletion strains, locus YKR091W, strain srl3, active compounds read low 0.997 | S. cerevisiae deletion strains, locus YLL001W, strain dnm1, active compounds read low 1 | S. cerevisiae deletion strains, locus YLL026W, active compounds read low 0.983 | S. cerevisiae deletion strains, locus YLL041C, strain sdh2, active compounds read low 0.997 | S. cerevisiae deletion strains, locus YLR027C, strain aat2, active compounds read low 0.992 | S. cerevisiae deletion strains, locus YLR039C, strain RIC1, active compounds read low 0.923 | S. cerevisiae deletion strains, locus YLR058C, strain SHM2, active compounds read low 0.975 | S. cerevisiae deletion strains, locus YLR102C, strain apc9, active compounds read low 0.986 | S. cerevisiae deletion strains, locus YLR113W, strain HOG1, active compounds read low 1.01 | S. cerevisiae deletion strains, locus YLR221C, strain rsa3, active compounds read low 1.01 | S. cerevisiae deletion strains, locus YLR258W, strain gsy2, active compounds read low 0.974 | S. cerevisiae deletion strains, locus YLR262C, strain YPT6 (second series), active compounds read low 0.997 | S. cerevisiae deletion strains, locus YLR262C, strain YPT6, active compounds read low 0.887 | S. cerevisiae deletion strains, locus YLR268W, strain sec22, active compounds read low 1.09 | S. cerevisiae deletion strains, locus YLR320W, strain mms22, active compounds read low 0.981 | S. cerevisiae deletion strains, locus YLR330W, strain CHS5, active compounds read low 0.992 | S. cerevisiae deletion strains, locus YLR342W, strain FKS1 (second series), active compounds read low 0.967 | S. cerevisiae deletion strains, locus YLR342W, strain FKS1, active compounds read low 0.999 | S. cerevisiae deletion strains, locus YLR357W, strain rsc2, active compounds read low 0.982 | S. cerevisiae deletion strains, locus YLR370C, strain arc18, active compounds read low 0.997 | S. cerevisiae deletion strains, locus YLR371W, strain rom2, active compounds read low 0.982 | S. cerevisiae deletion strains, locus YLR384C, strain iki3, active compounds read low 0.989 | S. cerevisiae deletion strains, locus YLR418C, strain cdc73, active compounds read low 0.993 | S. cerevisiae deletion strains, locus YML016C, strain PPZ1, active compounds read low 0.99 | S. cerevisiae deletion strains, locus YML032C, strain rad52, active compounds read low 1.02 | S. cerevisiae deletion strains, locus YML120C, strain ndi1, active compounds read low 1.01 | S. cerevisiae deletion strains, locus YML124C, strain tub3, active compounds read low 0.984 | S. cerevisiae deletion strains, locus YMR058W, strain fet3, active compounds read low 0.997 | S. cerevisiae deletion strains, locus YMR078C, strain ctf18, active compounds read low 0.982 | S. cerevisiae deletion strains, locus YMR125W, strain sto1, active compounds read low 0.962 | S. cerevisiae deletion strains, locus YMR129W, active compounds read low 0.967 | S. cerevisiae deletion strains, locus YMR205C, strain PFK2, active compounds read low 0.951 | S. cerevisiae deletion strains, locus YMR223W, strain ubp8, active compounds read low 0.96 | S. cerevisiae deletion strains, locus YMR231W, strain pep5, active compounds read low 0.998 | S. cerevisiae deletion strains, locus YMR263W, strain SAP30, active compounds read low 0.993 and 0.995 | S. cerevisiae deletion strains, locus YMR307W, strain GAS1, active compounds read low 0.994 and 0.992 | S. cerevisiae deletion strains, locus YNL067W, strain RPL9B, active compounds read low 1.02 | S. cerevisiae deletion strains, locus YNL071W, strain lat1, active compounds read low 1 | S. cerevisiae deletion strains, locus YNL128W, strain TEP1, active compounds read low 0.962 | S. cerevisiae deletion strains, locus YNL153C, strain GIM3, active compounds read low 1.01 | S. cerevisiae deletion strains, locus YNL175C, strain NOP13, active compounds read low 1.02 | S. cerevisiae deletion strains, locus YNL183C, strain NPR1, active compounds read low 0.939 | S. cerevisiae deletion strains, locus YNL197C, strain WHI3, active compounds read low 0.981 | S. cerevisiae deletion strains, locus YNL209W, strain ssb2, active compounds read low 1 | S. cerevisiae deletion strains, locus YNL224C, strain SQS1, active compounds read low 1.01 | S. cerevisiae deletion strains, locus YNL233W, strain BNI4, active compounds read low 1.02 | S. cerevisiae deletion strains, locus YNL248C, strain rpa49, active compounds read low 1.02 | S. cerevisiae deletion strains, locus YNL250W, strain rad50, active compounds read low 0.976 | S. cerevisiae deletion strains, locus YNL271C, strain bni1, active compounds read low 0.987 | S. cerevisiae deletion strains, locus YNL298W, strain CLA4, active compounds read low 0.975 | S. cerevisiae deletion strains, locus YNL307C, strain MCK1, active compounds read low 0.992 | S. cerevisiae deletion strains, locus YNL322C, strain KRE1 (second series), active compounds read low 0.989 | S. cerevisiae deletion strains, locus YNL322C, strain KRE1, active compounds read low 0.996 and 1 | S. cerevisiae deletion strains, locus YNR049C, strain mso1, active compounds read low 0.994 | S. cerevisiae deletion strains, locus YNR052C, strain pop2, active compounds read low 0.985 | S. cerevisiae deletion strains, locus YOL006C, strain TOP1, active compounds read low 1.03 | S. cerevisiae deletion strains, locus YOL012C, strain htz1 0.982 | S. cerevisiae deletion strains, locus YOL147C, strain pex11, active compounds read low 0.992 | S. cerevisiae deletion strains, locus YOR001W, strain rrp6, active compounds read low 0.996 | S. cerevisiae deletion strains, locus YOR061W, strain CKA2, active compounds read low 0.969 | S. cerevisiae deletion strains, locus YOR069W, strain VPS5, active compounds read low 0.991 | S. cerevisiae deletion strains, locus YOR070C, strain gyp1, active compounds read low 0.992 | S. cerevisiae deletion strains, locus YOR080W, strain dia2, active compounds read low 0.974 | S. cerevisiae deletion strains, locus YOR083W, strain WHI5 (second series), active compounds read low 1.02 | S. cerevisiae deletion strains, locus YOR083W, strain WHI5, active compounds read low 1.01 | S. cerevisiae deletion strains, locus YOR106W, strain vam3, active compounds read low 1.01 | S. cerevisiae deletion strains, locus YOR136W, strain idh2, active compounds read low 0.983 | S. cerevisiae deletion strains, locus YOR144C, strain elg1, active compounds read low 0.996 | S. cerevisiae deletion strains, locus YOR184W, strain ser1, active compounds read low 0.98 | S. cerevisiae deletion strains, locus YOR231W, strain MKK1, active compounds read low 0.99 | S. cerevisiae deletion strains, locus YOR265W, strain rbl2, active compounds read low 0.99 | S. cerevisiae deletion strains, locus YOR270C, strain vph1, active compounds read low 1.05 | S. cerevisiae deletion strains, locus YOR290C, strain snf2, active compounds read low 0.956 | S. cerevisiae deletion strains, locus YOR316C, strain cot1, active compounds read low 0.995 | S. cerevisiae deletion strains, locus YPL051W, strain arl3, active compounds read low 0.999 | S. cerevisiae deletion strains, locus YPL055C, strain LGE1, active compounds read low 0.989 and 1 | S. cerevisiae deletion strains, locus YPL078C, strain atp4, active compounds read low 1.01 | S. cerevisiae deletion strains, locus YPL106C, strain sse1, active compounds read low 0.944 | S. cerevisiae deletion strains, locus YPL240C, strain hsp82, active compounds read low 0.994 | S. cerevisiae deletion strains, locus YPL241C, strain CIN2, active compounds read low 0.984 and 1 | S. cerevisiae deletion strains, locus YPL256C, strain CLN2, active compounds read low 0.984 | S. cerevisiae deletion strains, locus YPR119W, strain clb2, active compounds read low 0.987 | S. cerevisiae deletion strains, locus YPR141C, strain kar3, active compounds read low 0.982 | S. cerevisiae deletion strains, locus YPR163C, strain tif3, active compounds read low 0.981 | S. cerevisiae deletion strains, locus YPR167C, strain met16, active compounds read low 0.993 | S. cerevisiae deletion strains, strain wtn01, active compounds read low 1.01 | S. cerevisiae strains, strain wild type, active compounds read low 0.988
